HEK293 tox = qHTS of GLP-1 Receptor Inverse Agonists: Cytotox Screen; 410,000 tested, 0.13% active; AID 624418, 2012; Potency, µM (highest dose often 38.3 µM), without a hit: at the highest dose activity change, negative = inhibition, most hits filed as inhibitors; HEK293 cAMP-luciferase reporter cells, luminescence, 24 h;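 also: loss of luciferase light is scored as toxicity; % is scaled to controls: 0 for no effect and ±100 for the full control effect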
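Seeding density was 200 cells/uL; after overnight-length (12 h) culture, 23 nL compounds went on for 24 h at 37 °C. Readout used a luciferase detection reagent, luminescence taken after 12 min at room temperature.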
PTHR1 ag = qHTS for PTHR1 Agonists: Primary Screen; HEK293 GP2 PTHR1 cells, GloSensor cAMP luminescence, 1 h; Potency, µM (titrated, usually from 115 µM), for the others: at the top dose activation, actives largely listed as activators; 410,000 tested, 0.075% active; also: nearly all actives have a fitted effect of over 55% in size
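HEK-293-derived GP2 cells expressing PTHR1 and a GloSensor cAMP reporter, 3,000/well, plated overnight, given luciferin plus IBMX (each 0.5 mM as added) for 1 h at 37 °C, then compound for 1 h at 37 °C. Luminescence was read after 15 min at room temperature.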
GLP-1R agonist = qHTS of GLP-1 Receptor Agonists. Glucagon-like peptide 1 receptor (Homo sapiens), P43220. HEK293 GLP-1R CRE-luciferase, luminescence, 4-6 h; cells express a hypersensitive GLP-1R form. Potency, µM (doses to about 45.6 µM), inactives show top-dose activation, most hits filed as activators. 380,000 tested, 0.007% active. AID 624172, 2012; also: % of control where 0% means no effect
Target sequence (P43220 whole entry, looked up): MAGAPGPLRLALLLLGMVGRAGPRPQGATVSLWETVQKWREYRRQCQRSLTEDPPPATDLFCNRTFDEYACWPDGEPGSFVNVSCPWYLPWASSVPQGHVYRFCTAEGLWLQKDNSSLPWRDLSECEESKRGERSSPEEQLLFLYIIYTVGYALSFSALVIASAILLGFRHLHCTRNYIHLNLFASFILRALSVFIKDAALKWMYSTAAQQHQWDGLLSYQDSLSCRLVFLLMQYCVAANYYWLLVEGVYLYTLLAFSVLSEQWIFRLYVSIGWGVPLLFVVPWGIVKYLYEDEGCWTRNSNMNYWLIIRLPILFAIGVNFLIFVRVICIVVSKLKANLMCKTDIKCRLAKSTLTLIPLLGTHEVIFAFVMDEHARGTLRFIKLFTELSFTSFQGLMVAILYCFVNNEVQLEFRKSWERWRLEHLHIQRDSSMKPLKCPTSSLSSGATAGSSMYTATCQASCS
GLP-1R inv ag = qHTS of GLP-1 Receptor Inverse Agonists (Inhibition Mode); Glucagon-like peptide 1 receptor (Homo sapiens), P43220; HEK293 GLP-1R CRE-luciferase, luminescence, 24 h; GLP-1R form is constitutively active; Potency, µM (titrated, usually from 38.3 µM), without a hit: top-dose activity change, negative = inhibition, actives largely listed as inhibitors; 410,000 tested, 1.6% active; AID 624417, 2012; also: % is scaled to controls: 0 for no effect and ±100 for the full control effect; nearly all actives have a fitted effect of over 55% in size
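qHTS in 1536-well format: reporter HEK293 cells expressing constitutive GLP-1R activity in DMEM + 10% Nu serum, 24 hr with compounds at 37 deg C, luminescence read after 12 min with detection reagent.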
* marks the source's active call; other numbers are inactive results; i = inactive; ? = inconclusive; . = not tested or not shown; [ ] = dose if it differs, or a comment. Hits are enriched below; roughly 1.7% of the tested compounds scored in any of these assays. Calls follow the shape of the dose curve; as a rule, active = well fitted curve in the direction sought with a large enough effect; inconclusive = small, poorly fitted or top-dose-only effect, or another doubt; inactive = no such curve, though single readings can be large; an effect the other way counts as inactive or inconclusive. Potency is read from the fitted curve at half-maximal effect.

SMILES	HEK293 tox	PTHR1 ag	GLP-1R agonist	GLP-1R inv ag
Cc1ccnc(NC(=O)c2cc(-c3ccc(Cl)s3)nc3ccccc23)c1	4%	i	6%	7.9µM*
O=C(NCCc1ccccc1)c1c(O)c2ccccc2[nH]c1=O	-7%	-4%	-7%	-2%
Cc1ccc(C(=O)N2CCN(c3ccc(NC(=S)NC(=O)c4cccs4)cc3)CC2)cc1	-8%	-22%	7%	8.9µM*
COc1cccc(-c2nnc3n2N=C(C(C)(C)C)CS3)c1	-22%	-9%	-18%	11µM*
O=C(NC(=S)N1CCc2ccccc21)c1ccccc1	4µM*	-2%	-14%	?
CC1CCC(NC(=O)CCc2cn(Cc3ccccc3Cl)c3ccccc23)CC1 (stereo unspecified)	-5%	-18%	.	-25%
COc1ccc([C@H]2CC(=O)C=C(c3ccc(Cl)cc3C)C2)cc1	-5%	-17%	6%	-2%
CN1CCC(N(C)C(=O)/C=C/c2cn(-c3ccccc3)nc2-c2cccs2)CC1	?	i	20%	5.6µM*
CC1C(=O)Nc2ccc(S(=O)(=O)NCc3ccc(N(C)C)cc3)cc2NC1=O (stereo unspecified)	1%	?	.	8%
CCOC(=O)c1cnc(-n2nc(C)cc2C)nc1NC	?	-14%	10%	?
O=C(CSc1nc(=O)n(Cc2ccco2)c2c1CCC2)NCc1ccc(Cl)cc1	2%	i	.	6%
O=C(CC(c1ccccc1)c1cc(Br)ccc1O)NCC1(c2ccccc2)CCCC1 (stereo unspecified)	?	-45%	.	?
OC(COc1ccc2c(c1)OCO2)CN1CCN(c2ccccc2)CC1 (stereo unspecified)	0%	-11%	1%	8.9µM*
O=C(Nc1cccc(F)c1)C1CCN(c2nc3ccccc3nc2C(F)(F)F)CC1	4%	-22%	.	-20%
CCn1c(SCc2ccccc2)nnc1C1CCCCC1	1%	-7%	13%	4µM*
CCN(CC)C(=O)Cn1c(=O)cc(C)c2c(C)nn(-c3cccc(Cl)c3C)c21	-27%	i	.	?
CC(C)[C@@H](NC(=O)OC(C)(C)C)c1cc(C(=O)c2c(-c3ccccc3)[nH]c3ccccc23)c(N)s1	-19%	-41%	.	7.1µM*
Oc1cccc(C2c3[nH]c4ccccc4c3CCN2Cc2ccc3c(c2)CCO3)c1 (stereo unspecified)	?	i	11%	2.8µM*
Cc1ccc(C(=O)c2sc(Nc3ccc(F)cc3)nc2N)c(C)c1	-13%	-3%	.	5µM*
Cc1ccc(-c2nn(-c3ccccn3)c(=O)c3ccccc23)cc1C	-8%	i	11%	10µM*
Clc1ccc(-c2nnc(NC3=NCCCCC3)o2)cc1	-4%	-24%[57.5 µM]	-18%	4.5µM*
COc1ccc(Br)cc1CN1C(=O)c2ccccc2C1C(=O)NC1CCCCCC1 (stereo unspecified)	3%	-10%	.	9%
Cc1ccc(CSc2nnc(CCCCCNC(=O)OC(C)(C)C)o2)cc1	16%	-18%	21%	?
CC(C)(C)n1nnnc1C(c1ccc(C(F)(F)F)cc1)N(Cc1ccccc1)Cc1ccco1 (stereo unspecified)	4%	-22%[57.5 µM]	-8%	5.6µM*
CCCCCC(=O)N1C[C@H](O)[C@@H](n2cc(-c3ccc(F)cc3)nn2)C[C@@H]1c1ccc(Cl)cc1	?	i	5%	10µM*
Cc1cccc(NC(=O)c2cc([N+](=O)[O-])ccc2Cl)c1O	-5%	i	0%	?
COc1ccc(Br)cc1/C=C/C(=O)Nc1ccc(C)cc1	-17%	-22%	6%	4.5µM*

Screening data deposited in PubChem by National Center for Advancing Translational Sciences (NCATS).
